# Data published in the supplement of paper PMC3334620.
# Whole data set: some 33,000 sequences, median “E-score (-0.5 to 0.5)” near -0.043, cut for the highest 2% near 0.37. Shown is part of a subset that was picked to be rich in the highest values.
# Target: T1, Upc2 (UniProt Q12151)
# T1 sequence: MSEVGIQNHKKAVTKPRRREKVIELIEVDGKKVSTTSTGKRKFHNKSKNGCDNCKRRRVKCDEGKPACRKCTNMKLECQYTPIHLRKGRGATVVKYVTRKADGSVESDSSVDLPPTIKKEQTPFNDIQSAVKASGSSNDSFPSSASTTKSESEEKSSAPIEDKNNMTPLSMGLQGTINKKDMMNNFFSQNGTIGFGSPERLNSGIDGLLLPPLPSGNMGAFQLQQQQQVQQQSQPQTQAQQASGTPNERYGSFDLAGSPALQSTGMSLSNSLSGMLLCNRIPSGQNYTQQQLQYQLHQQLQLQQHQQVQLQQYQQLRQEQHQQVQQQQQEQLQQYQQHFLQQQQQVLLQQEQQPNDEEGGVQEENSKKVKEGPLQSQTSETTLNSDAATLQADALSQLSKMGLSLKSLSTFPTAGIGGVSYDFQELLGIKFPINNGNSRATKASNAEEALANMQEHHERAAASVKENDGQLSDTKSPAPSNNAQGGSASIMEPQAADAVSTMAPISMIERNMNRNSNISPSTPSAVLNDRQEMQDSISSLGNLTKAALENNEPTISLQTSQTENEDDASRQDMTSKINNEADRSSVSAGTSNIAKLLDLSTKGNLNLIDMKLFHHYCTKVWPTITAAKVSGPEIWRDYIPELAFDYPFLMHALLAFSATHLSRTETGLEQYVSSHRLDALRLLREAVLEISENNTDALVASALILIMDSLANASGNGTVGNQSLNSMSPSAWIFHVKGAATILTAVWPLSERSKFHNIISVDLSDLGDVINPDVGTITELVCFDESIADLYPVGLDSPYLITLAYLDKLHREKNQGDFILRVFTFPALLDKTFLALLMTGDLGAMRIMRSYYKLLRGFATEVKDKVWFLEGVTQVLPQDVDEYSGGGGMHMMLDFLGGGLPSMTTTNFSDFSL
# Assay: PBM E-score (8-mer binding enrichment) (E-score (-0.5 to 0.5)); higher = stronger / more preferred TF binding
# Details: protein concentration: 200 nM; construct: GST-full length
# Protocol: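 Universal 'all 10-mer' protein binding microarrays (Agilent AMADID 015681) probed with GST-tagged S. cerevisiae TFs (full-length or DBD) made by in vitro transcription/translation (PURExpress), about 100-200 nM. Bound TF was detected with fluorescent anti-GST. Each ungapped 8-mer (which stands for itself and its reverse complement) is scored by the PBM enrichment score (E-score), a modified Wilcoxon-Mann-Whitney statistic from -0.5 to +0.5, computed with the Universal PBM Analysis Suite. Scale: above 0.35 generally sequence-specific binding.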
row,Sequence,PBM E-score
1,CGGGTACC,-0.158
2,ACGCTAGG,-0.165
3,ATTTATAC,0.41
4,CTATTTAC,0.104
5,CTCGTTCA,0.476
6,CGCTAAAC,0.345
7,GAACGATA,0.402
8,CCACTTCG,0.0558
9,GATACGCC,0.189
10,AAAAAGTT,-0.0419
11,CGCCTTAG,-0.169
12,CTTGGATA,-0.103
13,CGTATCAC,0.364
14,CGGGCCAA,-0.307
15,AACCCTCT,-0.202
16,CAGTTGAG,-0.255
17,ATATCGTC,0.0922
18,GAACGATC,0.429
19,CGTTACAA,0.0563
20,CAGGAACC,-0.161
21,ACCGTAAC,0.27
22,CTGTACCA,-0.134
23,ACGTATAT,0.404

row,Sequence,PBM E-score
1,CCCCTCTC,-0.185
2,CATGAGGC,-0.218
3,TAGCTAAA,0.119
4,CTCTCGAA,-0.0265
5,ACCTGGGA,-0.245
6,ATTCGCAA,-0.00304
7,CACGTACC,0.188
8,AGACGACG,0.237
9,AACATACC,0.16
10,CAACGACA,0.313
11,TCAGACAA,-0.17
12,CGTATAGA,0.48
13,GGACCTTA,0.00047
14,AGACGGCG,-0.0186
15,ACGCATAA,0.172
16,GCCAGACC,-0.138
17,AAACGGTG,0.386
18,CACGTTCA,0.092
19,GCGAGGAC,-0.102
20,CTCACGAA,0.0214
21,AGTCGTAA,0.379
22,ACGACGGA,0.37
23,ACCGTATG,0.381

row,Sequence,PBM E-score
1,CGATATCG,0.244
2,CCGAAACG,0.346
3,ATTACGAG,0.378
4,GTTTCGGA,0.219
5,AAACGGAG,0.34
6,AGTACGTG,0.0272
7,ATTCGTCC,0.0624
8,ACGAGTCG,0.384
9,AATCGTCC,-0.0549
10,ACTCGTCT,0.167
11,CGTTCCAG,0.391
12,AATCGTGC,0.229
13,GTACGCAA,0.247
14,AGTCGTAG,0.291
15,ACGTTCCA,0.116
16,AGTACGTA,0.27
17,AGGTTAGC,-0.3
18,AAGCGTAT,0.33
19,CATCGTCG,0.106
20,CAGCTATA,0.0617
21,GACGATCA,-0.0322
22,GGACGATA,-0.181
23,CCCTTCGG,-0.0969

row,Sequence,PBM E-score
1,GCTTCACA,-0.124
2,CAAGCGAC,0.169
3,CGGAGAAA,0.158
4,AGAGTGCC,-0.209
5,AGGAACGA,0.449
6,CTGTTTAA,0.0306
7,CCAAAACG,0.114
8,ATATCGTG,0.0382
9,CCGTTTAG,0.468
10,ATCGTGAG,-0.165
11,AACAGATT,-0.0821
12,ACTCGTAA,0.433
13,CATTCGCA,0.0275
14,CGAAACCA,0.201
15,AGACGGTG,-0.109
16,CAATACGA,0.419
17,CATCGATC,-0.0852
18,TCCGTAGA,-0.0263
19,GGCGTTAA,0.161
20,AAGATGGG,-0.219
21,TCAGTCCA,-0.272
22,ATATACGA,0.492
23,TGTGCGAA,0.0333

row,Sequence,PBM E-score
1,CGCGTTTC,0.0838
2,CGCAAATA,0.0612
3,GACGAGAA,0.0864
4,CTACGACC,0.364
5,CACGTTTA,0.363
6,CGACTGAA,0.184
7,CAATCGTG,-0.153
8,AATGGGCA,-0.00586
9,AGATCTCG,0.235
10,ACTCGTCC,-0.141
11,CATACGAC,0.466
12,ACCGATAG,-0.0483
13,AGATTCTC,-0.0164
14,GATTCGTA,0.438
15,AACGTATG,0.239
16,AGTACAAA,-0.013
17,ACCCTCGT,0.419
18,CTCGCTCC,0.313
19,CGTAAACA,0.39
